Read-out in test [1]: Macrophage colony-stimulating factor (MCSF), CSF1 (gene 1435)
The experiment in a line: BSK_hDFCGF_MCSF: BioMAP Diversity Plus: hDFCGF Assay for Macrophage colony-stimulating factor (MCSF) Biomarker Activity (AID 2283060). Particulars: primary human foreskin fibroblasts; actives raise or lower the signal. The method, boiled down: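 ELISA read-out of M-CSF in human dermal foreskin fibroblast cultures, 24 h after chemical dosing; gain or loss of signal fitted bidirectionally relative to DMSO baseline.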

Test [2] is described as follows: BSK_hDFCGF_SRB: Viability Assessment in the BioMAP Diversity Plus: hDFCGF Assay (AID 2283061).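 Note: cells exposed to compound for 24 h before the read.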 Particulars: primary human foreskin fibroblasts. The method, boiled down: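 Primary human foreskin fibroblasts; 24 h post-dose; fixed 10% TCA, stained 0.1% SRB, A560 read; total protein as overt cytotoxicity measure; curves fit bidirectionally vs DMSO control.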
Read-out in test [3]: TIMP metallopeptidase inhibitor 1 (TIMP1), TIMP1 (gene 7076)
As to the kind of experiment: BSK_hDFCGF_TIMP1: BioMAP Diversity Plus: hDFCGF Assay for TIMP metallopeptidase inhibitor 1 (TIMP1) Biomarker Activity (AID 2283062). The settings on record: primary human foreskin fibroblasts; actives raise or lower the signal. The method, boiled down:
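ELISA readout of TIMP-1 from human dermal foreskin fibroblast cultures 24 h post-dosing. Curves were fitted in both directions against DMSO baseline, with SRB total-protein staining in parallel cultures as a cytotoxicity check.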

Read-out in test [4]: Monokine induced gamma interferon (MIG), CXCL9 (gene 4283)
The experiment in a line: BSK_hDFCGF_MIG: BioMAP Diversity Plus: hDFCGF Assay for Monokine induced gamma interferon (MIG) Biomarker Activity (AID 2283063). The settings on record: primary human foreskin fibroblasts; actives raise or lower the signal. The method, boiled down:
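Fibroblasts (human foreskin, primary) dosed, 24 h, MIG by ELISA; fit bidirectional vs DMSO.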

Read-out in test [5]: Matrix Metallopeptidase 1 (MMP1), MMP1 (gene 4312)
As to the kind of experiment: BSK_hDFCGF_MMP1: BioMAP Diversity Plus: hDFCGF Assay for Matrix Metallopeptidase 1 (MMP1) Biomarker Activity (AID 2283064). The settings on record: primary human foreskin fibroblasts; actives raise or lower the signal. The method, boiled down: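 MMP1 levels quantified by ELISA 24 h after dosing human dermal fibroblast cultures, with parallel SRB total-protein staining for overt cytotoxicity. Data fitted in both directions against DMSO baseline.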

Read-out in test [6]: Vascular cell adhesion molecule 1 (VCAM1), VCAM1 (gene 7412)
As to the kind of experiment: BSK_hDFCGF_VCAM1: BioMAP Diversity Plus: hDFCGF Assay for Vascular cell adhesion molecule 1 (VCAM1) Biomarker Activity (AID 2283065).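 For AC50: VCAM-1 protein level quantified by ELISA after 24 h chemical exposure.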 The settings on record: primary human foreskin fibroblasts; actives raise or lower the signal. The method, boiled down: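 ELISA read-out of VCAM-1 on human skin fibroblasts, 24 h post-dose; gain or loss of signal fitted bidirectionally against DMSO baseline.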

Read-out in test [7]: Plasminogen activator inhibitor-1 (PAI1), SERPINE1 (gene 5054)
The experiment in a line: BSK_hDFCGF_PAI1: BioMAP Diversity Plus: hDFCGF Assay for Plasminogen activator inhibitor-1 (PAI1) Biomarker Activity (AID 2283066). The settings on record: primary human foreskin fibroblasts; actives raise or lower the signal. The method, boiled down:
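PAI-1 levels in human dermal foreskin fibroblasts were quantified by ELISA 24 h after dosing, with gain or loss analysed against DMSO. Overt cytotoxicity was checked by sulforhodamine B total-protein staining in parallel cultures.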

Read-out in test [8]: Intercellular Adhesion Molecule 1 (ICAM1), ICAM1 (gene 3383)
As to the kind of experiment: BSK_KF3CT_ICAM1: BioMAP Diversity Plus: KF3CT Assay for Intercellular Adhesion Molecule 1 (ICAM1) Biomarker Activity (AID 2283067). Particulars: primary human keratinocytes with fibroblasts; actives raise or lower the signal. The method, boiled down: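 ELISA readout of ICAM-1; KF3CT human skin co-culture (keratinocytes + foreskin fibroblasts), 24 h post-dose; gain/loss fit vs DMSO baseline.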

Read-out in test [9]: Interferon-gamma inducible Protein 10 (IP10), CXCL10 (gene 3627)
The experiment in a line: BSK_KF3CT_IP10: BioMAP Diversity Plus: KF3CT Assay for Interferon-gamma inducible Protein 10 (IP10) Biomarker Activity (AID 2283068). The settings on record: primary human keratinocytes with fibroblasts; actives raise or lower the signal. The method, boiled down: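 In a primary skin co-culture of keratinocytes and fibroblasts, IP-10 is quantified by ELISA at 24 h after dosing. SRB staining of parallel wells monitors overt toxicity. Curves are fitted both directions against DMSO.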

The nature of test [10]: BSK_KF3CT_SRB: Viability Assessment in the BioMAP Diversity Plus: KF3CT Assay (AID 2283069).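 Note: read 24 h after compound addition.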 The settings on record: primary human keratinocytes with fibroblasts. The method, boiled down:
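Cytotoxicity was gauged by SRB staining (0.1% SRB, 10% TCA fixation, 560 nm) of parallel cultures at 24 h. The cells were primary human skin keratinocytes co-cultured with fibroblasts, and activity was fitted in both directions against DMSO.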

Several values for one entry are separate records, joined by “and”; a condition that tells them apart may be missing. Identical values can stand only once. Where a structure was tested more than once in an assay, its records may differ in their call. Activity calls are given as the source filed them. Rule for the calls: active = hit-call score of the fitted dose curve at least 0.9, where 1 is the maximum; inactive = score below 0.9.

As to `CCC1(C)C(=O)N(Cl)C(=O)N1Cl` (stereo not drawn), the outcome in test [1], in test [2], in test [3], in [4], in [5] and in test [6] was inactive. In addition, the outcome in test [7], in [8], in test [9] and in test [10] was inactive.
On to `CCCCCCOC(=O)CCCCC(=O)OCCCCCC`, for which the result in test [1], in test [2], in test [3], in test [4], in test [5] and in test [6] was inactive. Besides, the outcome in test [7], in [8], in test [9] and in test [10] was inactive.
For `C[N+](C)(C)CCCNS(=O)(=O)C(F)(F)C(F)(F)C(F)(F)C(F)(F)C(F)(F)C(F)(F)C(F)(F)C(F)(F)F`, the AC50 in [1] was 46.1 µM (active) and 48.7 µM (active); in test [2], 55.3 µM (active) and 47.5 µM (active); in test [6] it was 38.9 µM (active) and 50.2 µM (active); in [7] it was 47.8 µM (active) and 53.5 µM (active); in test [8], 47.6 µM (active); in test [9] it was 42.7 µM (active) and 46.7 µM (active). Moreover, the AC50 in test [10] is 49.8 µM (active) and 51.4 µM (active). In addition, the result in [3], in test [4], in test [5] and in test [8] was inactive.
Take `c1ccc(Nc2cccc3ccccc23)cc1`: the AC50 was 20 µM (active) and 14.5 µM (active) in test [1]; 32.7 µM (active) and 33.1 µM (active) in test [2]; 29.6 µM (active) and 28.8 µM (active) in test [3]; 27.5 µM (active) and 23.4 µM (active) in [4]; 30.7 µM (active) and 30 µM (active) in test [5]; 21.2 µM (active) and 20 µM (active) in test [6]. Also, the AC50 in [7] was 13.1 µM (active) and 12.3 µM (active); in [8] it was 30.7 µM (active) and 37.7 µM (active); in test [9] it was 34.2 µM (active) and 35.7 µM (active); in test [10], 31.8 µM (active) and 34.8 µM (active).
`CC=C(C)C(C)=O`: the result in test [1], in test [2], in test [3], in test [4], in [5] and in test [7] was inactive. In addition, the result in test [8], in test [9] and in test [10] was inactive. Moreover, the AC50 in test [6] is 6.7 µM (active).
`CCN1CN(CC)CN(CC)C1`: the outcome in test [1], in [2], in [3], in test [4], in test [5] and in test [6] was inactive. The result in test [7], in test [8], in test [9] and in [10] was inactive.
As for `CC(C)CCCCCOC(=O)CS`, the outcome in [1], in test [2], in [3], in [4], in [5] and in [6] was inactive. Also, the result in test [8], in [9] and in test [10] was inactive. In addition, the AC50 in [7] is 9.15 µM (active).
For the compound `COc1ccc(C(=O)/C(Br)=C\C(=O)O)cc1`, the AC50 was 15.4 µM (active) and 20 µM (active) in [1]; 29.4 µM (active) in test [2]; 28.6 µM (active) and 20 µM (active) in [3]; 28 µM (active) and 31.3 µM (active) in [4]; 33.5 µM (active) and 30.7 µM (active) in test [5]; 14.7 µM (active) and 7.59 µM (active) in test [6]. Besides, the AC50 in test [7] is 28.9 µM (active); in test [8], 20 µM (active); in test [9] it was 30.6 µM (active) and 30.2 µM (active); in test [10], 32 µM (active). In addition, the result in [7] and in test [10] was inactive.
Turning to `CC=C(C)C=CC=C(C)C`, the results for the AC50 in [1], in [6] and in test [7] were 3.97 µM (active), 6.06 µM (active) and 0.016 µM (active), respectively. Also, the outcome in test [2], in test [3], in test [4], in [5], in test [8] and in [9] was inactive. Besides, the result in [10] was inactive.
Take `O=C(O)C(F)(F)C(F)(F)C(F)(F)C(F)(F)C(=O)O`: the outcome in test [1], in test [2], in [3], in test [4], in [5] and in test [6] was inactive. In addition, the outcome in test [7], in test [8], in test [9] and in test [10] was inactive.
Consider `COc1ccc(C(=O)c2ccccc2)c(O)c1`, for which the result in test [1], in test [2], in [3], in test [4], in [5] and in test [6] was inactive. Moreover, the result in test [7], in test [8], in [9] and in test [10] was inactive.
`C1CNCCN1`: the outcome in test [1], in test [2], in test [3], in test [4], in test [5] and in [6] was inactive. Also, the outcome in test [7], in test [8], in test [9] and in [10] was inactive.
On to `CCOC(=O)C1=NOC(c2ccccc2)(c2ccccc2)C1`, for which the result in test [1], in test [2], in [3], in test [4], in test [5] and in test [6] was inactive. For the same compound, the outcome in [7], in test [8], in test [9] and in test [10] was inactive.
As for `CCCCCCCCC(CO)CCCCCC` (stereo not drawn), the AC50 is 4.32 µM (active) in [1], 2 µM (active) in test [2] and 3.75 µM (active) in [7]. In addition, the outcome in test [3], in [4], in test [5], in [6], in [8] and in test [9] was inactive. In addition, the result in test [10] was inactive.

The term AC50 denotes the concentration giving half of the maximal activity seen.

The values above are taken from PubChem BioAssay (EPA / NIEHS).
